Measured values: PubChem BioAssay AID1159580 (chemical genetic matrix, 2015)
In all, about 5,500 compounds went through this assay and about 2,000 (36%) were called active. About 18% were inconclusive and are not listed. Rule as the data show it: active = normalized growth mostly below about 0.91 (no sharp cut-off); inconclusive = no clear call, values can overlap the other calls; inactive = mostly above about 0.92. This is one part of the list.

Assay: chemical genetic growth profiling, strain panel (AID 1159580);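 also: tested at 20 µM; growth read once vehicle control cultures reached saturation at 30 °C; 1 = growth at the plate median or of vehicle wells; lower values mean less growth of the strain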
Settings: growth OD

Measured: normalized growth

CC(C(=O)O)c1ccc2c(c1)[nH]c1ccc(Cl)cc12 (configuration not stated)
active: S. cerevisiae deletion strains, locus YLR113W, strain HOG1, active compounds read low 0.248 | S. cerevisiae deletion strains, locus YNL183C, strain NPR1, active compounds read low 0.507 | S. cerevisiae deletion strains, locus YNL250W, strain rad50, active compounds read low 0.885 | S. cerevisiae deletion strains, locus YNL322C, strain KRE1 (second series), active compounds read low 0.895 | S. cerevisiae deletion strains, locus YOR231W, strain MKK1, active compounds read low 0.212 | S. cerevisiae deletion strains, locus YPL256C, strain CLN2, active compounds read low 0.238
inactive: S. cerevisiae deletion strains, locus YJR075W, strain HOC1, active compounds read low 1.01 | S. cerevisiae deletion strains, locus YKL009W, strain mrt4, active compounds read low 0.975 | S. cerevisiae deletion strains, locus YKL068W, active compounds read low 0.964 | S. cerevisiae deletion strains, locus YKL085W, strain MDH1 (second series), active compounds read low 0.95 | S. cerevisiae deletion strains, locus YKL085W, strain MDH1, active compounds read low 0.95 | S. cerevisiae deletion strains, locus YKL160W, strain elf1, active compounds read low 0.941 | S. cerevisiae deletion strains, locus YKL190W, strain CNB1, active compounds read low 1.01 | S. cerevisiae deletion strains, locus YKR001C, strain vps1, active compounds read low 0.937 | S. cerevisiae deletion strains, locus YKR026C, strain gcn3, active compounds read low 0.983 | S. cerevisiae deletion strains, locus YKR091W, strain srl3, active compounds read low 0.988 | S. cerevisiae deletion strains, locus YLL001W, strain dnm1, active compounds read low 1 | S. cerevisiae deletion strains, locus YLL026W, active compounds read low 0.978 | S. cerevisiae deletion strains, locus YLL041C, strain sdh2, active compounds read low 1 | S. cerevisiae deletion strains, locus YLR027C, strain aat2, active compounds read low 0.992 | S. cerevisiae deletion strains, locus YLR039C, strain RIC1, active compounds read low 0.977 | S. cerevisiae deletion strains, locus YLR058C, strain SHM2, active compounds read low 1 | S. cerevisiae deletion strains, locus YLR102C, strain apc9, active compounds read low 0.991 | S. cerevisiae deletion strains, locus YLR221C, strain rsa3, active compounds read low 0.986 | S. cerevisiae deletion strains, locus YLR258W, strain gsy2, active compounds read low 0.976 | S. cerevisiae deletion strains, locus YLR262C, strain YPT6 (second series), active compounds read low 0.94 | S. cerevisiae deletion strains, locus YLR262C, strain YPT6, active compounds read low 0.989 | S. cerevisiae deletion strains, locus YLR268W, strain sec22, active compounds read low 0.992 | S. cerevisiae deletion strains, locus YLR320W, strain mms22, active compounds read low 0.937 | S. cerevisiae deletion strains, locus YLR330W, strain CHS5, active compounds read low 0.998 | S. cerevisiae deletion strains, locus YLR342W, strain FKS1 (second series), active compounds read low 0.987 | S. cerevisiae deletion strains, locus YLR342W, strain FKS1, active compounds read low 0.966 | S. cerevisiae deletion strains, locus YLR357W, strain rsc2, active compounds read low 0.923 | S. cerevisiae deletion strains, locus YLR370C, strain arc18, active compounds read low 0.972 | S. cerevisiae deletion strains, locus YLR371W, strain rom2, active compounds read low 0.984 | S. cerevisiae deletion strains, locus YLR384C, strain iki3, active compounds read low 0.964 | S. cerevisiae deletion strains, locus YLR418C, strain cdc73, active compounds read low 0.962 | S. cerevisiae deletion strains, locus YML016C, strain PPZ1, active compounds read low 1.01 | S. cerevisiae deletion strains, locus YML032C, strain rad52, active compounds read low 0.965 | S. cerevisiae deletion strains, locus YML120C, strain ndi1, active compounds read low 0.985 | S. cerevisiae deletion strains, locus YML124C, strain tub3, active compounds read low 0.981 | S. cerevisiae deletion strains, locus YMR058W, strain fet3, active compounds read low 1 | S. cerevisiae deletion strains, locus YMR078C, strain ctf18, active compounds read low 0.983 | S. cerevisiae deletion strains, locus YMR125W, strain sto1, active compounds read low 0.969 | S. cerevisiae deletion strains, locus YMR129W, active compounds read low 0.995 | S. cerevisiae deletion strains, locus YMR205C, strain PFK2, active compounds read low 0.962 | S. cerevisiae deletion strains, locus YMR223W, strain ubp8, active compounds read low 0.975 | S. cerevisiae deletion strains, locus YMR231W, strain pep5, active compounds read low 0.957 | S. cerevisiae deletion strains, locus YMR263W, strain SAP30, active compounds read low 1.02 | S. cerevisiae deletion strains, locus YMR307W, strain GAS1, active compounds read low 0.996 | S. cerevisiae deletion strains, locus YNL067W, strain RPL9B, active compounds read low 1.03 | S. cerevisiae deletion strains, locus YNL071W, strain lat1, active compounds read low 0.982 | S. cerevisiae deletion strains, locus YNL128W, strain TEP1, active compounds read low 1 | S. cerevisiae deletion strains, locus YNL153C, strain GIM3, active compounds read low 1.03 | S. cerevisiae deletion strains, locus YNL209W, strain ssb2, active compounds read low 0.988 | S. cerevisiae deletion strains, locus YNL233W, strain BNI4, active compounds read low 1.02 | S. cerevisiae deletion strains, locus YNL248C, strain rpa49, active compounds read low 0.963 | S. cerevisiae deletion strains, locus YNL271C, strain bni1, active compounds read low 0.942 | S. cerevisiae deletion strains, locus YNL298W, strain CLA4, active compounds read low 0.91 | S. cerevisiae deletion strains, locus YNL307C, strain MCK1, active compounds read low 0.963 | S. cerevisiae deletion strains, locus YNL322C, strain KRE1, active compounds read low 1.01 | S. cerevisiae deletion strains, locus YNR049C, strain mso1, active compounds read low 0.988 | S. cerevisiae deletion strains, locus YNR052C, strain pop2, active compounds read low 0.97 | S. cerevisiae deletion strains, locus YOL006C, strain TOP1, active compounds read low 1.07 | S. cerevisiae deletion strains, locus YOL012C, strain htz1 0.756 | S. cerevisiae deletion strains, locus YOL147C, strain pex11, active compounds read low 0.974 | S. cerevisiae deletion strains, locus YOR001W, strain rrp6, active compounds read low 1 | S. cerevisiae deletion strains, locus YOR061W, strain CKA2, active compounds read low 1 | S. cerevisiae deletion strains, locus YOR069W, strain VPS5, active compounds read low 1.01 | S. cerevisiae deletion strains, locus YOR070C, strain gyp1, active compounds read low 0.981 | S. cerevisiae deletion strains, locus YOR080W, strain dia2, active compounds read low 1 | S. cerevisiae deletion strains, locus YOR083W, strain WHI5, active compounds read low 0.898 | S. cerevisiae deletion strains, locus YOR106W, strain vam3, active compounds read low 0.925 | S. cerevisiae deletion strains, locus YOR136W, strain idh2, active compounds read low 0.963 | S. cerevisiae deletion strains, locus YOR144C, strain elg1, active compounds read low 0.98 | S. cerevisiae deletion strains, locus YOR184W, strain ser1, active compounds read low 0.986 | S. cerevisiae deletion strains, locus YOR265W, strain rbl2, active compounds read low 0.993 | S. cerevisiae deletion strains, locus YOR270C, strain vph1, active compounds read low 0.999 | S. cerevisiae deletion strains, locus YOR290C, strain snf2, active compounds read low 0.95 | S. cerevisiae deletion strains, locus YOR316C, strain cot1, active compounds read low 0.989 | S. cerevisiae deletion strains, locus YPL051W, strain arl3, active compounds read low 0.953 | S. cerevisiae deletion strains, locus YPL055C, strain LGE1, active compounds read low 1.04 | S. cerevisiae deletion strains, locus YPL078C, strain atp4, active compounds read low 0.946 | S. cerevisiae deletion strains, locus YPL106C, strain sse1, active compounds read low 0.938 | S. cerevisiae deletion strains, locus YPL240C, strain hsp82, active compounds read low 1 | S. cerevisiae deletion strains, locus YPL241C, strain CIN2, active compounds read low 1.01 | S. cerevisiae deletion strains, locus YPR119W, strain clb2, active compounds read low 0.993 | S. cerevisiae deletion strains, locus YPR141C, strain kar3, active compounds read low 0.967 | S. cerevisiae deletion strains, locus YPR163C, strain tif3, active compounds read low 0.981 | S. cerevisiae deletion strains, locus YPR167C, strain met16, active compounds read low 0.995 | S. cerevisiae deletion strains, strain wtn01, active compounds read low 0.998 | S. cerevisiae strains, strain wild type, active compounds read low 0.995
